# According to PMC5540273 (PLoS ONE, 2017):
# Where two headings read alike, the source gives them in different places.
# Columns and labels:
# SRMS = conditions: concentration: 1 μM, replicates: in singlicate; n = 1
# SRPK1 = conditions: concentration: 1 μM, replicates: in singlicate; n = 1
# SRPK2 = conditions: concentration: 1 μM, replicates: in singlicate; n = 1
# SRPK3 = conditions: concentration: 1 μM, replicates: in singlicate; n = 1
# STK16 = conditions: concentration: 1 μM, replicates: in singlicate; n = 1
# STK33 = conditions: concentration: 1 μM, replicates: in singlicate; n = 1
# STK35 = conditions: concentration: 1 μM, replicates: in singlicate; n = 1
# STK36 = conditions: concentration: 1 μM, replicates: in singlicate; n = 1
# STK39 = conditions: concentration: 1 μM, replicates: in singlicate; n = 1
# SYK = conditions: concentration: 1 μM, replicates: in singlicate; n = 1
# SgK110 = conditions: concentration: 1 μM, replicates: in singlicate; n = 1
# TAK1 = test system: T1, TAK1; conditions: concentration: 1 μM, replicates: in singlicate; n = 1
# T1 construct: gene MAP3K7
# TAOK1 = conditions: concentration: 1 μM, replicates: in singlicate; n = 1
# TAOK2 = conditions: concentration: 1 μM, replicates: in singlicate; n = 1
# TAOK3 = conditions: concentration: 1 μM, replicates: in singlicate; n = 1
# TBK1 = conditions: concentration: 1 μM, replicates: in singlicate; n = 1
# TEC = conditions: concentration: 1 μM, replicates: in singlicate; n = 1
# TESK1 = conditions: concentration: 1 μM, replicates: in singlicate; n = 1
# TGFBR1 = conditions: n = 1
# TGFBR2 = conditions: concentration: 1 μM, replicates: in singlicate; n = 1
# [1] = concentration: 1 μM, replicates: in singlicate
# 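Also: KINOMEscan kinase panel screen.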
smiles,measurement,setting,value
Cc1cccc(-c2nc(Nc3ccc4[nH]nnc4c3)c3ccccc3n2)n1 [GW867587],%Inh,SRMS,10%
same,%Inh,SRPK1,0%
same,%Inh,SRPK2,0%
same,%Inh,SRPK3,7%
same,%Inh,STK16,0%
same,%Inh,STK33,0%
same,%Inh,STK35,0%
same,%Inh,STK36,0%
same,%Inh,STK39,0%
same,%Inh,SYK,0%
same,%Inh,SgK110,19%
same,%Inh,TAK1,0%
same,%Inh,TAOK1,0%
same,%Inh,TAOK2,0%
same,%Inh,TAOK3,0%
same,%Inh,TBK1,14%
same,%Inh,TEC,0%
same,%Inh,TESK1,0%
same,%Inh,TGFBR1; [1],32%
same,%Inh,TGFBR2,0%
O=C(CCO)NCCn1ccc2ncnc(Nc3ccc(Oc4cccc(C(F)(F)F)c4)c(Cl)c3)c21,%Inh,SRMS,0%
same,%Inh,SRPK1,0%
same,%Inh,SRPK2,0%
same,%Inh,SRPK3,4%
same,%Inh,STK16,8%
same,%Inh,STK33,0%
same,%Inh,STK35,5%
same,%Inh,STK36,0%
same,%Inh,STK39,0%
same,%Inh,SYK,4%
same,%Inh,SgK110,0%
same,%Inh,TAK1,0%
same,%Inh,TAOK1,0%
same,%Inh,TAOK2,10%
same,%Inh,TAOK3,0%
same,%Inh,TBK1,16%
same,%Inh,TEC,0%
same,%Inh,TESK1,6%
same,%Inh,TGFBR1; [1],0%
same,%Inh,TGFBR2,0%
Fc1cccc(COc2ccc(Nc3ncnc4nn5ccccc5c34)cc2Cl)c1 [GW689066],%Inh,SRMS,0%
same,%Inh,SRPK1,2%
same,%Inh,SRPK2,30%
same,%Inh,SRPK3,8%
same,%Inh,STK16,12%
same,%Inh,STK33,0%
same,%Inh,STK35,0%
same,%Inh,STK36,0%
same,%Inh,STK39,0%
same,%Inh,SYK,26%
same,%Inh,SgK110,0%
same,%Inh,TAK1,0%
same,%Inh,TAOK1,0%
same,%Inh,TAOK2,0%
same,%Inh,TAOK3,0%
same,%Inh,TBK1,0%
same,%Inh,TEC,0%
same,%Inh,TESK1,14%
same,%Inh,TGFBR1; [1],0%
same,%Inh,TGFBR2,0%
C[C@H]1CC[C@@H](C(=O)Nc2ccccc2)CN1c1cc(-c2ccc3c(N)n[nH]c3c2)nc(N)n1 [GSK2283293],%Inh,SRMS,19%
same,%Inh,SRPK1,54%
same,%Inh,SRPK2,0%
same,%Inh,SRPK3,16%
same,%Inh,STK16,0%
same,%Inh,STK33,0%
same,%Inh,STK35,0%
same,%Inh,STK36,0%
same,%Inh,STK39,0%
same,%Inh,SYK,4%
same,%Inh,SgK110,0%
same,%Inh,TAK1,0%
same,%Inh,TAOK1,0%
same,%Inh,TAOK2,0%
same,%Inh,TAOK3,0%
same,%Inh,TBK1,7%
same,%Inh,TEC,11%
same,%Inh,TESK1,26%
same,%Inh,TGFBR1; [1],14%
same,%Inh,TGFBR2,0%
Cc1ccc(NC(=O)c2cccc(C#N)c2)cc1-c1ccc(C(=O)Nc2ccncc2)cc1 [GSK1398463],%Inh,SRMS,0%
same,%Inh,SRPK1,11%
same,%Inh,SRPK2,0%
same,%Inh,SRPK3,12%
same,%Inh,STK16,0%
same,%Inh,STK33,0%
same,%Inh,STK35,5%
same,%Inh,STK36,0%
same,%Inh,STK39,16%
same,%Inh,SYK,0%
same,%Inh,SgK110,3%
same,%Inh,TAK1,0%
same,%Inh,TAOK1,0%
same,%Inh,TAOK2,23%
same,%Inh,TAOK3,3%
same,%Inh,TBK1,20%
same,%Inh,TEC,11%
same,%Inh,TESK1,0%
same,%Inh,TGFBR1; [1],0%
same,%Inh,TGFBR2,0%
Cl.Cn1ccc(-c2cccc(Nc3ccnc4cc(-c5nccs5)ccc34)c2)n1 [GW525701],%Inh,SRMS,0%
same,%Inh,SRPK1,0%
same,%Inh,SRPK2,51%
same,%Inh,SRPK3,0%
same,%Inh,STK16,4%
same,%Inh,STK33,0%
same,%Inh,STK35,0%
same,%Inh,STK36,0%
same,%Inh,STK39,6%
same,%Inh,SYK,0%
same,%Inh,SgK110,19%
same,%Inh,TAK1,0%
same,%Inh,TAOK1,0%
same,%Inh,TAOK2,0%
same,%Inh,TAOK3,0%
same,%Inh,TBK1,17%
same,%Inh,TEC,17%
same,%Inh,TESK1,34%
same,%Inh,TGFBR1; [1],12%
same,%Inh,TGFBR2,0%
COc1ccc(Nc2nccc(N3CCC(NC(=O)Nc4ccc5c(c4)OCO5)C3)n2)cc1 (centres unmarked) [GSK1379745],%Inh,SRMS,0%
same,%Inh,SRPK1,29%
same,%Inh,SRPK2,3%
same,%Inh,SRPK3,17%
same,%Inh,STK16,0%
same,%Inh,STK33,3%
same,%Inh,STK35,8%
same,%Inh,STK36,0%
same,%Inh,STK39,17%
same,%Inh,SYK,40%
same,%Inh,SgK110,2%
same,%Inh,TAK1,0%
same,%Inh,TAOK1,0%
same,%Inh,TAOK2,0%
same,%Inh,TAOK3,0%
same,%Inh,TBK1,18%
same,%Inh,TEC,9%
same,%Inh,TESK1,12%
same,%Inh,TGFBR1; [1],8%
same,%Inh,TGFBR2,0%
NC(=O)c1sc(-n2cnc3ccccc32)cc1OCc1ccccc1F [GSK1024306],%Inh,SRMS,0%
same,%Inh,SRPK1,50%
same,%Inh,SRPK2,0%
same,%Inh,SRPK3,16%
same,%Inh,STK16,0%
same,%Inh,STK33,0%
same,%Inh,STK35,0%
same,%Inh,STK36,0%
same,%Inh,STK39,4%
same,%Inh,SYK,7%
same,%Inh,SgK110,0%
same,%Inh,TAK1,0%
same,%Inh,TAOK1,0%
same,%Inh,TAOK2,0%
same,%Inh,TAOK3,0%
same,%Inh,TBK1,0%
same,%Inh,TEC,22%
same,%Inh,TESK1,24%
same,%Inh,TGFBR1; [1],5%
same,%Inh,TGFBR2,0%
Cc1cc(N2CCC(NS(=O)(=O)c3ccc(F)cc3)CC2)nc(Nc2cccc(C#N)c2)n1.O=C(O)C(F)(F)F [GSK1653537],%Inh,SRMS,0%
same,%Inh,SRPK1,15%
same,%Inh,SRPK2,0%
same,%Inh,SRPK3,18%
same,%Inh,STK16,0%
same,%Inh,STK33,0%
same,%Inh,STK35,0%
same,%Inh,STK36,0%
same,%Inh,STK39,1%
same,%Inh,SYK,19%
same,%Inh,SgK110,6%
same,%Inh,TAK1,0%
same,%Inh,TAOK1,0%
same,%Inh,TAOK2,0%
same,%Inh,TAOK3,0%
same,%Inh,TBK1,1%
same,%Inh,TEC,0%
same,%Inh,TESK1,9%
same,%Inh,TGFBR1; [1],0%
same,%Inh,TGFBR2,11%
O=C(c1ccc(-c2cc(-c3c[nH]nc3-c3ccccn3)ccn2)cc1)N1CCCC1 [GW792479],%Inh,SRMS,0%
same,%Inh,SRPK1,0%
same,%Inh,SRPK2,64%
same,%Inh,SRPK3,26%
same,%Inh,STK16,16%
same,%Inh,STK33,0%
same,%Inh,STK35,0%
same,%Inh,STK36,0%
same,%Inh,STK39,0%
same,%Inh,SYK,20%
same,%Inh,SgK110,6%
same,%Inh,TAK1,0%
same,%Inh,TAOK1,0%
same,%Inh,TAOK2,45%
same,%Inh,TAOK3,0%
same,%Inh,TBK1,59%
same,%Inh,TEC,8%
same,%Inh,TESK1,20%
same,%Inh,TGFBR1; 1 µM,93.6%
same,%Inh,TGFBR2,39%
